Where “and” joins values, the source holds several entries; their conditions need not be identical. Equal values may be shown once. Hit rate of the full screen: of about 5,500 compounds, about 2,000 (36%) were called active. Another 18% or so got no clear call; they are omitted. The list shows a part of the results. Values without a mark were called inactive. No stated cut-off is given here; in the data, active means normalized growth mostly below about 0.91 (no sharp cut-off); inconclusive means no clear call, values can overlap the other calls; inactive means mostly above about 0.92.
Experiment: chemical genetic growth profiling, strain panel (AID 1159580);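 further: tested at 20 µM; growth read once vehicle control cultures reached saturation at 30 °C; 1 = growth at the plate median or of vehicle wells; lower values mean less growth of the strain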
Conditions: growth OD
[1] = S. cerevisiae deletion strains, locus YAL013W, strain DEP1, active compounds read low
[2] = S. cerevisiae deletion strains, locus YBR229C, strain ROT2, active compounds read low
[3] = S. cerevisiae deletion strains, locus YCL061C, strain MRC1, active compounds read low
[4] = S. cerevisiae deletion strains, locus YDL101C, strain DUN1, active compounds read low
[5] = S. cerevisiae deletion strains, locus YDR150W, strain NUM1, active compounds read low
[6] = S. cerevisiae deletion strains, locus YEL061C, strain CIN8, active compounds read low
[7] = S. cerevisiae deletion strains, locus YGR078C, strain PAC10, active compounds read low
[8] = S. cerevisiae deletion strains, locus YHR030C, strain SLT2, active compounds read low
[9] = S. cerevisiae deletion strains, locus YHR087W, strain rtc3, active compounds read low
[10] = S. cerevisiae deletion strains, locus YJR043C, strain POL32, active compounds read low
[11] = S. cerevisiae deletion strains, locus YJR075W, strain HOC1, active compounds read low
[12] = S. cerevisiae deletion strains, locus YLR039C, strain RIC1, active compounds read low
[13] = S. cerevisiae deletion strains, locus YLR058C, strain SHM2 (second series), active compounds read low
[14] = S. cerevisiae deletion strains, locus YLR085C, strain ARP6, active compounds read low
[15] = S. cerevisiae deletion strains, locus YLR262C, strain YPT6, active compounds read low
[16] = S. cerevisiae deletion strains, locus YML094W, strain GIM5, active compounds read low
[17] = S. cerevisiae deletion strains, locus YMR219W, strain ESC1, active compounds read low
[18] = S. cerevisiae deletion strains, locus YMR263W, strain SAP30, active compounds read low
[19] = S. cerevisiae deletion strains, locus YMR307W, strain GAS1, active compounds read low
[20] = S. cerevisiae deletion strains, locus YNL153C, strain GIM3, active compounds read low
[21] = S. cerevisiae deletion strains, locus YNL298W, strain CLA4 (second series), active compounds read low
[22] = S. cerevisiae deletion strains, locus YNL322C, strain KRE1, active compounds read low
[23] = S. cerevisiae deletion strains, locus YNR030W, strain Alg12, active compounds read low
[24] = S. cerevisiae deletion strains, locus YPL055C, strain LGE1, active compounds read low
[25] = S. cerevisiae deletion strains, locus YPL241C, strain CIN2, active compounds read low
[26] = S. cerevisiae deletion strains, locus YPR135W, strain CTF4, active compounds read low

COc1ccc(CCNC(=S)NCCc2ccc(OC)c(OC)c2)cc1OC
normalized growth [1]: 0.998 | normalized growth [2]: 0.988 | normalized growth [3]: 0.993 | normalized growth [4]: 0.989 | normalized growth [5]: 0.985 | normalized growth [6]: 0.987 | normalized growth [7]: 0.981 | normalized growth [8]: 1 | normalized growth [9]: 0.979 | normalized growth (S. cerevisiae deletion strains, locus YJL187C, strain SWE1, active compounds read low): 0.994 | normalized growth [10]: 0.993 | normalized growth [11]: 1.04 | normalized growth [12]: 1.04 | normalized growth [13]: 1 | normalized growth [14]: 1.02 | normalized growth [15]: 1.02 | normalized growth [16]: 0.981 | normalized growth [17]: 1 | normalized growth [18]: 1.06 | normalized growth [19]: 1.06 | normalized growth (S. cerevisiae deletion strains, locus YNL128W, strain TEP1, active compounds read low): 1.02 | normalized growth [20]: 0.992 | normalized growth [21]: 1.01 | normalized growth [22]: 0.992 | normalized growth [23]: 1 | normalized growth [24]: 0.982 | normalized growth [25]: 1.08 | normalized growth [26]: 1.05 | normalized growth (S. cerevisiae strains, strain wild type, active compounds read low): 1.01

COc1ccc(CCN(C)CCc2ccc(OC)c(OC)c2)cc1OC
normalized growth (S. cerevisiae deletion strains, locus YAL040C, strain CLN3, active compounds read low): 1.08 | normalized growth (S. cerevisiae deletion strains, locus YCL061C, strain MRC1 (second series), active compounds read low): 0.998 | normalized growth [5]: 1.01 | normalized growth (S. cerevisiae deletion strains, locus YDR363W, strain ESC2, active compounds read low): 1.01 | normalized growth (S. cerevisiae deletion strains, locus YER002W, strain NOP16, active compounds read low): 1.01 | normalized growth [7]: 0.992 | normalized growth [11]: 0.983 | normalized growth [18]: 0.999 | normalized growth [19]: 0.998 | normalized growth [20]: 1.03 | normalized growth (S. cerevisiae deletion strains, locus YNL175C, strain NOP13, active compounds read low): 1.02 | normalized growth (S. cerevisiae deletion strains, locus YNL197C, strain WHI3, active compounds read low): 1.01 | normalized growth (S. cerevisiae deletion strains, locus YNL224C, strain SQS1, active compounds read low): 1.01 | normalized growth (S. cerevisiae deletion strains, locus YOR083W, strain WHI5 (second series), active compounds read low): 1.02 | normalized growth [24]: 0.985

COc1cc(CC/C(C)=N/O)ccc1OCc1ccc(Cl)cc1Cl
normalized growth [1]: 0.908 (active) | normalized growth (S. cerevisiae deletion strains, locus YAR019C, strain CDC15, active compounds read low): 0.977 | normalized growth (S. cerevisiae deletion strains, locus YBL105C, strain PKC1, active compounds read low): 0.972 | normalized growth (S. cerevisiae deletion strains, locus YBR135W, strain CKS1, active compounds read low): 0.978 | normalized growth (S. cerevisiae deletion strains, locus YBR136W, strain MEC1, active compounds read low): 0.977 | normalized growth (S. cerevisiae deletion strains, locus YBR160W, strain CDC28, active compounds read low): 0.981 | normalized growth [2]: 0.934 | normalized growth [3]: 0.931 | normalized growth (S. cerevisiae deletion strains, locus YDL017W, strain CDC7, active compounds read low): 0.979 | normalized growth (S. cerevisiae deletion strains, locus YDL028C, strain MPS1, active compounds read low): 0.978 | normalized growth [4]: 0.992 and 0.922 | normalized growth (S. cerevisiae deletion strains, locus YDL108W, strain KIN28, active compounds read low): 0.978 | normalized growth (S. cerevisiae deletion strains, locus YDL132W, strain cdc53, active compounds read low): 0.982 | normalized growth (S. cerevisiae deletion strains, locus YDL134C, strain PPH21, active compounds read low): 0.925 | normalized growth (S. cerevisiae deletion strains, locus YDL214C, strain PRR2, active compounds read low): 0.944 | normalized growth (S. cerevisiae deletion strains, locus YDR052C, strain DBF4, active compounds read low): 0.989 | normalized growth (S. cerevisiae deletion strains, locus YDR054C, strain cdc34, active compounds read low): 0.998 | normalized growth [5]: 0.911 | normalized growth (S. cerevisiae deletion strains, locus YDR226W, strain ADK1, active compounds read low): 1 | normalized growth (S. cerevisiae deletion strains, locus YDR477W, strain SNF1, active compounds read low): 0.952 | normalized growth [6]: 0.929 | normalized growth (S. cerevisiae deletion strains, locus YER123W, strain YCK3, active compounds read low): 0.939 | normalized growth (S. cerevisiae deletion strains, locus YER133W, strain GLC7, active compounds read low): 0.937 | normalized growth (S. cerevisiae deletion strains, locus YFL009W, strain cdc4, active compounds read low): 0.968 | normalized growth (S. cerevisiae deletion strains, locus YFL029C, strain CAK1, active compounds read low): 0.98 | normalized growth (S. cerevisiae deletion strains, locus YFR003C, strain YPI1, active compounds read low): 0.976 | normalized growth (S. cerevisiae deletion strains, locus YFR019W, strain FAB1, active compounds read low): 0.953 | normalized growth (S. cerevisiae deletion strains, locus YFR028C, strain CDC14, active compounds read low): 0.984 | normalized growth (S. cerevisiae deletion strains, locus YGR040W, strain KSS1, active compounds read low): 0.948 | normalized growth (S. cerevisiae deletion strains, locus YGR052W, strain FMP48, active compounds read low): 0.973 | normalized growth [7]: 0.92 (active) | normalized growth (S. cerevisiae deletion strains, locus YGR092W, strain DBF2, active compounds read low): 0.952 | normalized growth [8]: 0.242 (active) and 0.801 (active) | normalized growth (S. cerevisiae deletion strains, locus YHR079C, strain IRE1, active compounds read low): 0.885 | normalized growth (S. cerevisiae deletion strains, locus YHR082C, strain KSP1, active compounds read low): 1.02 | normalized growth [9]: 0.935 | normalized growth (S. cerevisiae deletion strains, locus YHR205W, strain SCH9, active compounds read low): 0.939 | normalized growth (S. cerevisiae deletion strains, locus YIL147C, strain SLN1, active compounds read low): 0.982 | normalized growth (S. cerevisiae deletion strains, locus YJL095W, strain BCK1, active compounds read low): 0.938 | normalized growth (S. cerevisiae deletion strains, locus YJL128C, strain PBS2, active compounds read low): 0.932 | normalized growth (S. cerevisiae deletion strains, locus YJL157C, strain FAR1, active compounds read low): 0.918 | normalized growth (S. cerevisiae deletion strains, locus YJR016C, strain ILV3, active compounds read low): 0.978 | normalized growth [10]: 0.91 (active) | normalized growth (S. cerevisiae deletion strains, locus YJR066W, strain TOR1 (second series), active compounds read low): 0.913 | normalized growth (S. cerevisiae deletion strains, locus YJR066W, strain TOR1, active compounds read low): 1.01 | normalized growth [11]: 0.879 (active) | normalized growth (S. cerevisiae deletion strains, locus YKL048C, strain ELM1, active compounds read low): 0.986 | normalized growth (S. cerevisiae deletion strains, locus YKL067W, strain YNK1, active compounds read low): 0.942 | normalized growth (S. cerevisiae deletion strains, locus YKL101W, strain HSL1, active compounds read low): 0.949 | normalized growth (S. cerevisiae deletion strains, locus YKL190W, strain CNB1, active compounds read low): 0.762 (active) | normalized growth (S. cerevisiae deletion strains, locus YKL193C, strain SDS22, active compounds read low): 0.979 | normalized growth (S. cerevisiae deletion strains, locus YKL203C, strain TOR2, active compounds read low): 0.972 | normalized growth [12]: 0.694 (active) | normalized growth [13]: 0.976 | normalized growth [14]: 0.307 (active) | normalized growth (S. cerevisiae deletion strains, locus YLR113W, strain HOG1, active compounds read low): 0.881 | normalized growth (S. cerevisiae deletion strains, locus YLR133W, strain CKI1, active compounds read low): 0.944 | normalized growth [15]: 0.803 (active) | normalized growth (S. cerevisiae deletion strains, locus YLR403W, strain SFP1, active compounds read low): 0.942 | normalized growth (S. cerevisiae deletion strains, locus YML070W, strain DAK1, active compounds read low): 0.936 | normalized growth [16]: 0.865 (active) | normalized growth (S. cerevisiae deletion strains, locus YMR001C, strain CDC5, active compounds read low): 0.971 | normalized growth (S. cerevisiae deletion strains, locus YMR205C, strain PFK2 (second series), active compounds read low): 0.965 | normalized growth [17]: 0.998 | normalized growth [18]: 0.912 | normalized growth (S. cerevisiae deletion strains, locus YMR277W, strain FCP1, active compounds read low): 0.979 | normalized growth (S. cerevisiae deletion strains, locus YNL006W, strain LST8, active compounds read low): 0.974 | normalized growth (S. cerevisiae deletion strains, locus YNL020C, strain ARK1, active compounds read low): 0.935 | normalized growth [20]: 0.94 | normalized growth (S. cerevisiae deletion strains, locus YNL161W, strain CBK1, active compounds read low): 0.976 | normalized growth (S. cerevisiae deletion strains, locus YNL183C, strain NPR1, active compounds read low): 0.978 | normalized growth (S. cerevisiae deletion strains, locus YNL207W, strain RIO2, active compounds read low): 0.979 | normalized growth (S. cerevisiae deletion strains, locus YNL222W, strain SSU72, active compounds read low): 0.98 | normalized growth [21]: 0.784 (active) | normalized growth (S. cerevisiae deletion strains, locus YNL307C, strain MCK1 (second series), active compounds read low): 0.932 | normalized growth [22]: 0.98 | normalized growth [23]: 0.803 (active) | normalized growth (S. cerevisiae deletion strains, locus YOL006C, strain TOP1, active compounds read low): 0.579 (active) | normalized growth (S. cerevisiae deletion strains, locus YOL078W, strain AVO1, active compounds read low): 0.983 | normalized growth (S. cerevisiae deletion strains, locus YOL136C, strain PFK27, active compounds read low): 0.921 | normalized growth (S. cerevisiae deletion strains, locus YOR061W, strain CKA2, active compounds read low): 0.966 | normalized growth (S. cerevisiae deletion strains, locus YOR119C, strain RIO1, active compounds read low): 1.02 | normalized growth (S. cerevisiae deletion strains, locus YOR231W, strain MKK1, active compounds read low): 0.929 | normalized growth (S. cerevisiae deletion strains, locus YOR329C, strain SCD5, active compounds read low): 0.976 | normalized growth (S. cerevisiae deletion strains, locus YPL031C, strain PHO85, active compounds read low): 0.94 | normalized growth [24]: 0.727 (active) | normalized growth (S. cerevisiae deletion strains, locus YPL153C, strain RAD53, active compounds read low): 0.95 | normalized growth (S. cerevisiae deletion strains, locus YPL209C, strain IPL1, active compounds read low): 0.976 | normalized growth [25]: 0.822 (active) | normalized growth (S. cerevisiae deletion strains, locus YPL256C, strain CLN2, active compounds read low): 0.863 (active) | normalized growth (S. cerevisiae deletion strains, locus YPR025C, strain CCL1, active compounds read low): 0.979 | normalized growth (S. cerevisiae deletion strains, locus YPR106W, strain ISR1, active compounds read low): 0.976 | normalized growth (S. cerevisiae deletion strains, locus YPR111W, strain DBF20, active compounds read low): 0.993 | normalized growth [26]: 0.388 (active) | normalized growth (S. cerevisiae deletion strains, strain NNK1, active compounds read low): 0.976 | normalized growth (S. cerevisiae deletion strains, strain TSCII, active compounds read low): 0.973

From PubChem BioAssay AID1159580 (chemical genetic matrix, 2015)
